Source: PubChem
BRCA1 expr up = activators of BRCA1 expression; MCF7-BRCA1-FFLuc reporter, luminescence, 48 h; response scale: scaled: vehicle 0%, 10 µM genistein 100%; Potency, µM (series often up to 46.1 µM), inactives show at the top dose activation, actives largely listed as activators; 380,000 tested, 1.1% active; AID 624202; note: nearly all actives have a fitted effect of over 80% in size
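MCF7 cells carrying a BRCA1-firefly luciferase reporter (2000 cells/well, phenol-red free MEM) were attached for 2 h at 37 °C, then given compounds for 48 h. Luminescence was read 15 min after luciferase reagent; activity normalized to genistein (10 microM) and DMSO.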
PLK1 PBD block = PLK1 (human) polo-box domain binding inhibition; P53350; Plk1 PBD binding of FITC phosphopeptide, fluorescence polarization; Potency, µM, without a hit: max response, negative = inhibition, usual class: inhibitors; 360,000 tested, 2.8% active; AID 720504; note: series mostly up to about 57 µM; % is set by controls: 0 for no effect and ±100 for the full control effect; nearly all actives have a fitted effect of over 65% in size
VDR inhibitor = blocks the human vitamin D receptor. P11473. VDR-SRC2-3 peptide fluorescence polarization, 2 h. Potency, µM, for inactives: max response, negative = inhibition, hits mostly inhibitors. 400,000 tested, 0.93% active. AID 504847; note: % is set by controls: 0 for no effect and ±100 for the full control effect
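Compounds are added to VDR with labelled SRC2-3 coactivator peptide and held 2 h at room temperature. Inhibition of the VDR–peptide interaction is then read as a change in fluorescence polarization.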
Tb PFK inh = blocks T. brucei phosphofructokinase | O15648 | T. brucei PFK, ADP-Glo luminescence | Potency, µM (doses to about 57.5 µM), without a hit: at the top dose activity, negative = inhibition, most hits filed as inhibitors | 330,000 tested, 0.17% active | AID 485367;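 note: 0% = uninhibited 1x PFK enzyme wells and -100% = no-enzyme wells; nearly all actives have a fitted effect of over 60% in size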
Target sequence (O15648 whole entry, looked up): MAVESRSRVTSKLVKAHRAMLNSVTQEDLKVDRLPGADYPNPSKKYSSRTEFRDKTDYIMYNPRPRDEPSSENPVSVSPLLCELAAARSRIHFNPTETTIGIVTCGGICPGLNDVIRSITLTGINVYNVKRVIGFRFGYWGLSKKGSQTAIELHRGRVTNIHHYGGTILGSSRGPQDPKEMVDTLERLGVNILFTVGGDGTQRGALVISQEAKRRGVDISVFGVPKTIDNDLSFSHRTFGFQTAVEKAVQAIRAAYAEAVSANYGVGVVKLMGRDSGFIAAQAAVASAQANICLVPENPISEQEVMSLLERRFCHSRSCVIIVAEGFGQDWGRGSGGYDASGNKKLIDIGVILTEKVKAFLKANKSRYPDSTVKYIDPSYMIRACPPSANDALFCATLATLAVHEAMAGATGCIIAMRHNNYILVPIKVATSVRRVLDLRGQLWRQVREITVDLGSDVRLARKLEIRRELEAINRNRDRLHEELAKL
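PFK 1.25 nM, F6P 0.5 mM, ATP 0.1 mM, 0.1 M TEA pH 8.0, 5 mM MgCl2, 0.01% Tween20, 0.1% BSA; 45 min RT. ADP-Glo readout. qHTS titration up to 57 uM; curves fitted, compounds curve-classed.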
* = called active by the depositor; ? = inconclusive; nt = no result shown. Rows were chosen to be rich in hits. Some 3.9% of all compounds tested hit in one or more screens of this group. Calls come from the whole dose curve; as a rule, active = well fitted curve in the direction sought with a large enough effect; inconclusive = small, poorly fitted or top-dose-only effect, or another doubt; inactive = no such curve, though single readings can be large; an effect the other way counts as inactive or inconclusive. Potency is the fitted concentration of half-maximal effect.

SMILES	BRCA1 expr up	PLK1 PBD block	VDR inhibitor	Tb PFK inh
COc1ccc(NC(=O)c2ccc3snnc3c2)cc1	6.31µM*	-3.8%	-6.8%	-7.1%
Cc1ccsc1C1C(C(=O)O)c2ccccc2C(=O)N1C (centres undefined)	-7.1%	-11.4%	-0.2%	-3.4%
COc1ccc(-c2cc(C(F)(F)F)n3nc(C(=O)Nc4cccc(C(F)(F)F)c4)c(Br)c3n2)cc1	nt	nt	0.5%	nt
O=S(=O)(Nc1nnc(C2CC2)s1)c1ccccc1	-19.4%	?	3.8%	-8.9%
Cn1c(=O)c2c(=O)cc(NNC(=O)CC#N)[nH]c2n(C)c1=O	-0.7%	29.9µM*	-25.7%	0.7%
O=C(NC(=O)c1ccc(Cl)cc1)Nc1cc(N2CCCCC2)ncn1	28.4%	26.7µM*	?	nt
Cc1c(/C=C/C(=O)c2ccc(O)cc2)cnn1C	?	-1.8%	-1.3%	-8.5%
S=c1[nH]nc2n1CCCN2	4.7%	29.9µM*	-2.4%	0.0%
Cn1cccc1Cc1nnc(SCC(=O)Nc2ccccc2)n1-c1ccc(F)cc1	-12.2%	?	6.1%	-9.1%
Cc1cc(SCC(=O)N/N=C/c2ccc(O)c(O)c2O)c(C)cc1Br	-84.5%	5.97µM*	-17.6%	-17.3%
O=C(Nc1nnc(COc2ccc(Cl)cc2)s1)C1CCCO1 (centres undefined)	45.7%	5.97µM*	-8.8%	-2.6%
C/[N+]([O-])=C\c1cccc(OCCN2CCN(c3ncc(C(F)(F)F)cc3Cl)CC2)c1	-49.5%	11.9µM*	-3.3%	0.6%
CCOc1ccc(CN(C)C(=O)c2ccc3ccccc3n2)cc1	10.6%	-0.9%	-1.8%	2.0%
O=C(Nc1ccccc1Cl)NC1(C(=O)NCc2cccnc2)CCCCC1	-8.3%	-2.1%	10.3%	-0.7%
O=C(CSc1ccc(Cl)cc1)c1ccco1	43.4%	9.47µM*	?	?
CCc1cc2c(cc3c(=O)n(CC(=O)N4CCN(C)CC4)ncn32)s1	2.4%	21.2µM*	?	-2.3%
C#CCNC(=O)C[C@@H]1C[C@@]2(C(=O)OC)CC(C)(C)CC=C2N(CCc2ccc(OC)c(OC)c2)C1=O	nt	-5.9%	nt	nt
CC1(C)CC(=O)C(C(=O)/C=C/c2ccco2)C(=O)C1	-14.2%	9.47µM*	?	?
C=CC[C@@](C(C)=O)(C(=O)OC)C(NC(=O)OC(C)(C)C)c1ccccc1 (some centres undefined)	nt	nt	-2.7%	nt
O=C(OCCO)c1c(-c2ccccc2)oc2c1C(OCCO)CCC2 (centres undefined)	17.0%	-16.1%	nt	nt
Cc1cc(C(=O)N/N=C2/CC(C)CC(C)(C)C2)c(C)o1 (centres undefined)	-35.7%	21.2µM*	-28.5%	-5.6%
Cc1cc(/C=C(\C#N)C(=O)O)c(C)n1-c1ccc(Br)cc1	-0.2%	33.6µM*	-8.4%	23.2%
CCc1c(C)sc2c1CCN(Cc1cccc(F)c1)C2c1ccccc1 (centres undefined)	nt	nt	1.6%	nt
Cc1c(/C=C/C(=O)c2ccccc2)cnn1C	?	-0.4%	-12.7%	-7.6%
CCc1sc(NC(=O)COC)nc1-c1ccccc1	-32.7%	17.8µM*	-1.6%	-4.3%
SMILES	BRCA1 expr up	PLK1 PBD block	VDR inhibitor	Tb PFK inh
O=C(Nc1cccc(C(F)(F)F)c1)C1Cc2c(-c3ccccc3Oc3ccccc3)ccnc2O1 (centres undefined)	-35.7%	2.6%	nt	nt
CC(NC(=O)C1CCCN1S(=O)(=O)c1cccc2nsnc12)c1ccccc1 (centres undefined)	1.3%	-0.5%	7.2%	7.8%
O=C(NCCc1c[nH]c2ccccc12)c1ccc(Cl)cc1	3.55µM*	-0.6%	-0.9%	3.0%
CCOc1cc(/C=C2\CN(CC)C/C(=C\c3ccc(O)c(OCC)c3)C2=O)ccc1O	-102.4%	-7.5%	?	5.5%
O=C(N/N=C/c1ccco1)c1ccc(NC(=O)c2ccc(Cl)cc2)cc1	-5.4%	-24.6%	4.8%	-0.5%
Cc1ccc(C(=O)O/N=C(\N)c2cccnc2)cc1[N+](=O)[O-]	11.2µM*	-3.9%	-6.4%	-0.2%
O=C(C[C@H]1C(=O)N(C2CCCCC2)C[C@@H]1c1ccccc1)Nc1ccc(Br)cc1	3.7%	-0.2%	nt	nt
Cn1nnnc1SCCNCc1cc(Br)ccc1OCc1ccccc1Cl	-60.5%	nt	-4.7%	nt
S=C(NCCc1ccccc1)Nc1ccc(Cl)cc1	?	2.3%	-10.8%	-0.3%
CC(=O)Nc1ccc(C(=O)CSc2nnnn2C)cc1	44.0%	-4.7%	13.1%	-4.2%
O=C(c1cccs1)N1C[C@@H](n2cc(-c3ccc(F)cc3)nn2)[C@H](O)C[C@@H]1c1ccccc1	-25.3%	-6.3%	nt	nt
CCS(=O)(=O)CCSc1nc2ccccc2o1	13.8%	-4.1%	7.2%	14.2%
CCOC(=O)C1=NN(c2ccccc2)C(=O)/C1=C\c1ccc(N(C)C)cc1	-6.7%	1.89µM*	?	20.3%
O=C(Nc1nc(=O)n(C(=O)C2CC2)s1)c1ccccc1	-44.8%	-5.2%	50.1µM*	6.6%
CC(/C=C\c1ccccc1)=C/C(=O)O	-5.2%	4.7%	-10.2%	2.9%
CCN(CC)CCNC(=O)C1CCN(C(=O)c2cnn(-c3ccccc3)c2-n2cccc2)CC1	?	nt	0.7%	nt
OCc1cn(-c2ccccc2)nc1-c1cc2ccccc2o1	2.51µM*	5.4%	30.5%	-1.5%
Cc1ccc(CNC(=O)c2cc(Sc3ccc(F)cc3F)nc3ccccc23)cc1	nt	nt	15.0%	nt
COc1ccc(N2CC(NC(=O)c3cc4ccccc4o3)CC2=O)cc1 (centres undefined)	nt	nt	4.9%	nt
CC1Cc2cc(S(=O)(=O)NCc3ccc(Cl)cc3)ccc2N1C(=O)C1CCC1 (centres undefined)	nt	nt	-1.8%	nt
CCOc1ncccc1C(=O)Nc1ccc(Cl)cc1	-29.7%	10.6µM*	?	-2.9%
O=C(Nc1ccc(F)c(Cl)c1)c1cc(C2CCCN(C(=O)C3CC3)C2)on1 (centres undefined)	2.82µM*	-12.6%	nt	nt
CC(=O)c1ccc(NC(=O)c2ccc3snnc3c2)cc1	?	-15.9%	-7.1%	-7.2%
O=c1[nH]c(-c2ccc(Cl)cc2)cs1	-24.1%	-13.4%	-8.6%	-3.6%
COc1c(C)cccc1C(=O)Nc1ccc(N2CCOCC2)c(Cl)c1	2.51µM*	-5.3%	-9.0%	-3.5%
SMILES	BRCA1 expr up	PLK1 PBD block	VDR inhibitor	Tb PFK inh
CCOC(=O)C1CCN(C2=NC(=O)/C(=C/c3ccc(Cl)cc3)S2)CC1	-25.8%	-9.9%	-3.9%	-0.6%
O=C(O)Cn1cc(/C=C/[N+](=O)[O-])c2ccccc21	-17.8%	-28.6%	?	?
Cc1nnc(SC/C=C/c2ccccc2)n(N)c1=O	3.3%	-1.7%	-24.6%	1.5%
CCc1noc(-c2ccc(N3CCCCC3)c([N+](=O)[O-])c2)n1	7.08µM*	nt	13.4%	nt
O=C(NNS(=O)(=O)c1ccccc1[N+](=O)[O-])c1ccc(F)cc1	-43.1%	-3.3%	-4.5%	0.6%
CCCNc1nc(Nc2ccc([N+](=O)[O-])cc2)nc(N2CCOCC2)n1	-16.2%	nt	nt	nt
c1ccc2nc3c(cc2c1)CCCCC3	44.6%	3.36µM*	?	-1.1%
O=[N+]([O-])c1ccc2nc(NCCCO)nc(-c3ccccc3)c2c1	-25.8%	21.2µM*	?	-9.8%
COc1cccc(O)c1O	nt	nt	50.1µM*	nt
